This is an account of results in PubChem BioAssay (Tox21).

Structures are written as SMILES. “And” between values parts separate entries of the source, which are not always exact repeats. Identical values can stand only once. Results filed as inconclusive are left out. More than one record can exist for a structure, and the calls need not agree. The source made the active and inactive calls. Calls follow the shape of the dose curve; as a rule, active = well fitted curve in the direction sought with a large enough effect in the repeat runs; inconclusive = weak or mixed curves; inactive = no such curve, though single readings can be large; an effect the other way counts as inactive or inconclusive.

Assay [1] can be described thus: A CellTox Green Cytotoxicity Assay to monitor cytotoxicity in HEK293 cells - 40 hour (AID 1224871). Also: nearly all actives have a fitted effect of over 45% in size. Also: potency is read from the fitted curve at half-maximal effect. The conditions noted are these: CellTox Green fluorescence; series mostly up to 76.8 µM. The procedure, abridged: (§1)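 Nonlytic real-time cytotoxicity: HEK293 + CellTox Green reagent plated, 5 h preincubation, pintool compound addition (23 nL in DMSO), 37 C for 40 h, fluorescence measured at successive time points.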

The nature of assay [2]: qHTS RealTime-Glo MT Cell Viability Assay in HEK293 cells - 16 hour (AID 1224872). Also: nearly all actives have a fitted effect of over 50% in size. Also: potency is read from the fitted curve at half-maximal effect. Conditions: RealTime-Glo luminescence; series mostly up to 76.8 µM. The procedure, abridged:
(§2)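 Quantitative high-throughput screen of the Tox21 10K library in HEK293: cells and RealTime-Glo reagents plated together, compound added at 5 h, luminescence monitored through 40 h at 37 C.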
Background: Quantitative high-throughput screening tests each substance at several concentrations.

Assay [3] is described as follows: qHTS RealTime-Glo MT Cell Viability Assay in HepG2 cells - 8 hour (AID 1224873). Also: nearly all actives have a fitted effect of over 55% in size. The conditions noted are these: RealTime-Glo luminescence; series mostly up to 76.8 µM. The procedure, abridged:
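HepG2 cells (600/well) mixed with RealTime-Glo MT reagent, settled 5 h at 37 C/5% CO2 before compound addition. Nonlytic NanoLuc luminescence from viable-cell prosubstrate reduction read repeatedly during 40 h treatment at 37 C.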

Assay [4] is described as follows: qHTS RealTime-Glo MT Cell Viability Assay in HEK293 cells - 40 hour (AID 1224874). Also: nearly all actives have a fitted effect of over 50% in size. Also: potency is read from the fitted curve at half-maximal effect. Conditions: RealTime-Glo luminescence; max response: stronger effect = lower value. An outline of the steps: (§3)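 Cells were seeded together with NanoLuc luciferase and a prosubstrate that viable cells reduce to a luciferase substrate. After a 5 h incubation at 37 C/5% CO2, compounds were added and luminescence was measured repeatedly during 40 h of treatment.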

Assay [5] in a line: A CellTox Green Cytotoxicity Assay to monitor cytotoxicity in HEK293 cells - 24 hour (AID 1224875). Also: nearly all actives have a fitted effect of over 45% in size. The conditions noted are these: CellTox Green fluorescence; series mostly up to 76.8 µM. An outline of the steps:
as §1

Assay [6] can be described thus: A CellTox Green Cytotoxicity Assay to monitor cytotoxicity in HepG2 cells - 16 hour (AID 1224876). Also: nearly all actives have a fitted effect of over 45% in size. The conditions noted are these: CellTox Green fluorescence; series mostly up to 76.8 µM. The procedure, abridged:
(§4)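 Read-out is fluorescence of a cyanine dye excluded from live cells that stains DNA of dead HepG2 cells, with signal proportional to cytotoxicity. Plates were read at 0, 8, 16, 24, 32 and 40 h after compound addition.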

Assay [7] can be described thus: qHTS RealTime-Glo MT Cell Viability Assay in HepG2 cells - 32 hour (AID 1224877). Also: nearly all actives have a fitted effect of over 55% in size. Conditions: RealTime-Glo luminescence; series mostly up to 76.8 µM. An outline of the steps: (§5)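 Compound treatment began 5 h after plating HepG2 cells (600/well) with NanoLuc luciferase and prosubstrate. Plates stayed at 37 C for 40 h; luminescence was captured at six time points, 0 h through 40 h.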

Assay [8] is described as follows: A CellTox Green Cytotoxicity Assay to monitor cytotoxicity in HepG2 cells - 24 hour (AID 1224878). Also: nearly all actives have a fitted effect of over 45% in size. The conditions noted are these: CellTox Green fluorescence; series mostly up to 76.8 µM. The procedure, abridged:
as §4

The nature of assay [9]: A CellTox Green Cytotoxicity Assay to monitor cytotoxicity in HepG2 cells - 40 hour (AID 1224879). Also: nearly all actives have a fitted effect of over 40% in size. Also: potency is read from the fitted curve at half-maximal effect. The conditions noted are these: CellTox Green fluorescence; series mostly up to 76.8 µM. The procedure, abridged: as §4
Assay [10] is described as follows: qHTS RealTime-Glo MT Cell Viability Assay in HEK293 cells - 0 hour (AID 1224880). The conditions noted are these: RealTime-Glo luminescence; series mostly up to 76.8 µM. The procedure, abridged:
as §3

Assay [11] can be described thus: A CellTox Green Cytotoxicity Assay to monitor cytotoxicity in HEK293 cells - 32 hour (AID 1224881). Also: nearly all actives have a fitted effect of over 40% in size. Conditions: CellTox Green fluorescence; series mostly up to 76.8 µM. The procedure, abridged:
as §1

The nature of assay [12]: A CellTox Green Cytotoxicity Assay to monitor cytotoxicity in HepG2 cells - 0 hour (AID 1224882). Also: nearly all actives have a fitted effect of over 35% in size. Conditions: CellTox Green fluorescence; series mostly up to 76.8 µM. The procedure, abridged:
as §4

The nature of assay [13]: A CellTox Green Cytotoxicity Assay to monitor cytotoxicity in HepG2 cells - 32 hour (AID 1224883). Also: nearly all actives have a fitted effect of over 50% in size. Conditions: CellTox Green fluorescence; series mostly up to 76.8 µM. The procedure, abridged:
as §4

Assay [14] in a line: A CellTox Green Cytotoxicity Assay to monitor cytotoxicity in HEK293 cells - 8 hour (AID 1224884). Also: nearly all actives have a fitted effect of over 35% in size. The conditions noted are these: CellTox Green fluorescence; series mostly up to 76.8 µM. An outline of the steps: as §1
Assay [15] in a line: qHTS RealTime-Glo MT Cell Viability Assay in HepG2 cells - 16 hour (AID 1224885). Also: nearly all actives have a fitted effect of over 50% in size. Conditions: RealTime-Glo luminescence; series mostly up to 76.8 µM. The procedure, abridged: as §5
The nature of assay [16]: qHTS RealTime-Glo MT Cell Viability Assay in HEK293 cells - 24 hour (AID 1224886). Also: nearly all actives have a fitted effect of over 50% in size. Also: potency is read from the fitted curve at half-maximal effect. Conditions: RealTime-Glo luminescence; series mostly up to 76.8 µM. The procedure, abridged:
as §2

A short description of assay [17]: qHTS RealTime-Glo MT Cell Viability Assay in HEK293 cells - 8 hour (AID 1224887). Conditions: RealTime-Glo luminescence; series mostly up to 76.8 µM. An outline of the steps:
as §3

Assay [18] is described as follows: A CellTox Green Cytotoxicity Assay to monitor cytotoxicity in HEK293 cells - 16 hour (AID 1224888). Also: nearly all actives have a fitted effect of over 35% in size. The conditions noted are these: CellTox Green fluorescence; series mostly up to 76.8 µM. An outline of the steps: as §1
Assay [19] in a line: qHTS RealTime-Glo MT Cell Viability Assay in HepG2 cells - 0 hour (AID 1224889). Also: nearly all actives have a fitted effect of over 50% in size. Conditions: RealTime-Glo luminescence; series mostly up to 76.8 µM. The procedure, abridged: as §5
The nature of assay [20]: A CellTox Green Cytotoxicity Assay to monitor cytotoxicity in HepG2 cells - 8 hour (AID 1224890). Also: nearly all actives have a fitted effect of over 45% in size. Conditions: CellTox Green fluorescence; series mostly up to 76.8 µM. An outline of the steps: as §4
% is scaled to controls: 0 for no effect and ±100 for the full control effect.

Consider `C=C(CC(=O)O)C(=O)O`, for which the Potency result in [1], in assay [2], in assay [3], in assay [5], in [6] and in [7] was “inactive” each time. Also, the Potency result in [8], in assay [9], in [10], in assay [11], in [12] and in [13] was “inactive” throughout. Moreover, the Potency result in [14], in assay [15], in [16], in assay [17], in assay [18] and in assay [19] was “inactive” throughout. For the same compound, the Potency result in assay [20] was “inactive”. Moreover, the max response in assay [4] was 2.09% (inactive) and -0.881% (inactive).

For `N#CCC(=O)O`, the Potency result in [1], in [2], in assay [3], in [5], in [6] and in assay [7] was “inactive” each time. For the same compound, the Potency result in assay [8], in [9], in assay [10], in assay [11], in [12] and in assay [13] was “inactive” each time. The Potency result in assay [14], in assay [15], in [16], in assay [17], in assay [18] and in [19] was “inactive” each time. In addition, the Potency entry in [20] was “inactive”. Moreover, in [4], the max response is -0.419% (inactive) and 10.1% (inactive).

Regarding `CCCOCC(C)O` (stereo not drawn), the Potency result in assay [1], in assay [2], in assay [3], in assay [5], in assay [6] and in assay [7] was “inactive” each time. For the same compound, the Potency result in assay [8], in [9], in [10], in assay [11], in assay [12] and in assay [13] was “inactive” throughout. Also, the Potency result in assay [14], in assay [15], in [16], in assay [17], in [18] and in assay [19] was “inactive” in each case. In addition, the Potency entry in assay [20] is “inactive”. The max response in assay [4] is 6.7% (inactive) and -0.928% (inactive).

`C=C(C)CC(C)(C)C`: the Potency entry in assay [1], in assay [2], in assay [3], in [5], in assay [6] and in assay [7] was “inactive” each time. Besides, the Potency result in assay [8], in [9], in assay [10], in assay [11], in assay [12] and in [13] was “inactive” each time. In addition, the Potency entry in assay [14], in [15], in [16], in assay [17], in assay [18] and in [19] was “inactive” in each case. In assay [20], the Potency entry was “inactive”. In addition, the max response in assay [4] was 7.8% (inactive) and -7.58% (inactive).

For the compound `Cc1ccc(Cl)cc1`, the Potency entry in [1], in assay [2], in assay [3], in assay [5], in assay [6] and in [7] was “inactive” each time. Further, the Potency entry in [8], in assay [9], in assay [10], in [11], in assay [12] and in assay [13] was “inactive” throughout. Besides, the Potency entry in assay [14], in [15], in assay [16], in assay [17], in [19] and in assay [20] was “inactive” each time. In assay [4], the max response is 3.18% (inactive) and 19.9% (inactive).

For `Cc1ccc(C(C)C)cc1`, the Potency entry in assay [1], in assay [2], in assay [3], in assay [5], in assay [6] and in [7] was “inactive” each time. The Potency entry in assay [8], in assay [9], in assay [10], in assay [11], in [12] and in assay [13] was “inactive” throughout. In addition, the Potency result in assay [14], in assay [15], in [16], in assay [17], in [18] and in [19] was “inactive” throughout. Moreover, the Potency entry in assay [20] is “inactive”. The max response in assay [4] was 2.75% (inactive) and 28.4% (inactive).

For `CCCCC(CC)COC(=O)c1ccc(C(=O)OCC(CC)CCCC)cc1` (stereo not drawn), the Potency result in assay [1], in assay [2], in assay [3], in [5], in [6] and in assay [7] was “inactive” each time. The Potency entry in [8], in [9], in [10], in assay [11], in assay [12] and in assay [13] was “inactive” in each case. Further, the Potency entry in [14], in assay [15], in [16], in [17], in assay [18] and in assay [19] was “inactive” throughout. Also, in assay [20], the Potency entry was “inactive”. Moreover, the max response in [4] was 10.3% (inactive) and 17.5% (inactive).

On to `CC(=O)OCCC(C)C`, for which the Potency result in assay [1], in [2], in assay [3], in assay [5], in [6] and in assay [7] was “inactive” in each case. The Potency result in [8], in assay [9], in assay [10], in assay [11], in assay [12] and in assay [13] was “inactive” in each case. Moreover, the Potency entry in assay [14], in assay [15], in assay [16], in assay [17], in assay [18] and in [19] was “inactive” in each case. Besides, in [20], the Potency result is “inactive”. Also, in [4], the max response is 3.8% (inactive) and 7.54% (inactive).

Regarding `C=CC(C)(C)C`, the Potency entry in assay [1], in [2], in assay [3], in [5], in assay [6] and in [7] was “inactive” in each case. Also, the Potency entry in assay [8], in assay [9], in assay [10], in assay [11], in assay [12] and in assay [13] was “inactive” throughout. Further, the Potency entry in assay [14], in [15], in [16], in assay [17], in [18] and in assay [19] was “inactive” in each case. The Potency result in [20] was “inactive”. For the same compound, in assay [4], the max response was 1.9% (inactive) and -10.6% (inactive).

Regarding `c1cnc2c(c1)ccc1cccnc12`, the Potency in assay [1] was 49.4 µM (active) and 43.6 µM (active) and inactive; in assay [2] it was 11 µM (active); in assay [4] it was 3.12 µM (active) and 7.76 µM (active) and 6.92 µM (active); in assay [9], 44.1 µM (active) and inactive; in assay [16] it was 3.5 µM (active) and 8.71 µM (active) and 9.77 µM (active). The Potency result in [3], in assay [5], in [6], in assay [7], in assay [8] and in assay [10] was “inactive” throughout. For the same compound, the Potency result in assay [11], in [12], in assay [13], in [14], in [15] and in [17] was “inactive” each time. Also, the Potency entry in [18], in assay [19] and in assay [20] was “inactive” throughout.

Take `Cc1ccncc1`: the Potency result in [1], in assay [2], in assay [3], in [5], in assay [6] and in [7] was “inactive” in each case. Further, the Potency result in assay [8], in assay [9], in [10], in assay [11], in [12] and in [13] was “inactive” throughout. Further, the Potency entry in assay [14], in assay [15], in assay [16], in [17], in [19] and in [20] was “inactive” each time. Besides, in assay [4], the max response was 1.94% (inactive) and -1.5% (inactive).
